Measured values reported in PubChem BioAssay.
Potency and affinity values are given separately. Activity calls are given as the source filed them. Entries that show only a call come without a potency. How the calls were made is not given here.

Assay: cytotoxicity in OVCAR8 ovarian cancer cells, dose response, PAX8 project, cell-based, plate reader, dry powder samples (AID 743197)
Conditions: series mostly up to 35 µM

| SMILES | outcome |
| --- | --- |
| C[C@@H]1CCCCO[C@@H](CN(C)Cc2ccc(C(F)(F)F)cc2)[C@H](C)CN([C@@H](C)CO)C(=O)c2cc(NS(=O)(=O)c3ccc(Cl)cc3)ccc2O1 | inactive |
| COc1ccc2c3c([nH]c2c1)[C@@H](CO)N(C(=O)Nc1cccc(F)c1)CC31CCN(S(=O)(=O)c2cccc(C)c2)CC1 | inactive |
| C[C@H](CO)N1C[C@H](C)[C@H](CN(C)CC2CCCCC2)OCCCC[C@H](C)Oc2ccc(NC(=O)Nc3ccccc3)cc2C1=O | inactive |
| COc1ccc(C#Cc2ccc([C@H]3[C@@H](CO)N4CCCCN(C(=O)Nc5ccccc5)C[C@H]34)cc2)cc1 | inactive |
| O=C(C1CCC1)N1CCCCN2[C@H](CO)[C@H](c3ccc(-c4cccc(F)c4)cc3)[C@H]2C1 | inactive |
| C[C@H]1CCCCO[C@H](CN(C)C(=O)Nc2ccc(C(F)(F)F)cc2)[C@@H](C)CN([C@@H](C)CO)C(=O)c2cc(NS(=O)(=O)c3cccs3)ccc2O1 | inactive |
| C[C@@H]1CN([C@@H](C)CO)C(=O)c2cc(N(C)C)ccc2O[C@@H](C)CCCCO[C@H]1CN(C)S(=O)(=O)c1ccc(F)cc1 | inactive |
| C[C@H](CO)N1C[C@H](C)[C@@H](CN(C)S(=O)(=O)c2ccc(Cl)cc2)OCCCC[C@H](C)Oc2ccc(NS(=O)(=O)c3ccc(F)cc3)cc2C1=O | inactive |
| COc1ccc(NC(=O)Nc2ccc3c(c2)C(=O)N([C@@H](C)CO)C[C@@H](C)[C@@H](CN(C)Cc2ccc(C(F)(F)F)cc2)O3)cc1 | inactive |
| COc1ccc(S(=O)(=O)Nc2ccc3c(c2)C(=O)N([C@H](C)CO)C[C@H](C)[C@H](CN(C)S(=O)(=O)c2ccc(F)cc2)OCCCC[C@H](C)O3)cc1 | inactive |
| COc1cccc(-c2ccc3c(c2)[C@@H]2[C@@H](CCN2S(=O)(=O)c2ccccc2C)[C@H](CO)N3C)c1 | inactive |
| C[C@H]1CCCCO[C@H](CN(C)Cc2ccc(C(F)(F)F)cc2)[C@@H](C)CN([C@@H](C)CO)C(=O)c2cc(NC(=O)Nc3ccc(F)cc3)ccc2O1 | inactive |
| C[C@H]1CN([C@@H](C)CO)S(=O)(=O)c2ccc(C#Cc3ccccc3F)cc2O[C@H]1CN(C)C(=O)c1ccc2c(c1)OCO2 | inactive |
| C[C@@H]1CCCCO[C@H](CN(C)Cc2ccncc2)[C@H](C)CN([C@H](C)CO)C(=O)c2cc(NC(=O)Nc3ccc(C(F)(F)F)cc3)ccc2O1 | inactive |
| O=S(=O)(c1ccccc1F)N1CC[C@@H]2[C@H](CO)Nc3ccc(C4=CCCCC4)cc3[C@@H]21 | inactive |
